D1 agonist – activates the human D1 dopamine receptor | HEK293 T-REx D1 cells, calcium flux, agonist mode | activation, % at 2 µM | hit rate 1% among 360,000 | AID 504660
Target sequence (P21728 whole entry, looked up): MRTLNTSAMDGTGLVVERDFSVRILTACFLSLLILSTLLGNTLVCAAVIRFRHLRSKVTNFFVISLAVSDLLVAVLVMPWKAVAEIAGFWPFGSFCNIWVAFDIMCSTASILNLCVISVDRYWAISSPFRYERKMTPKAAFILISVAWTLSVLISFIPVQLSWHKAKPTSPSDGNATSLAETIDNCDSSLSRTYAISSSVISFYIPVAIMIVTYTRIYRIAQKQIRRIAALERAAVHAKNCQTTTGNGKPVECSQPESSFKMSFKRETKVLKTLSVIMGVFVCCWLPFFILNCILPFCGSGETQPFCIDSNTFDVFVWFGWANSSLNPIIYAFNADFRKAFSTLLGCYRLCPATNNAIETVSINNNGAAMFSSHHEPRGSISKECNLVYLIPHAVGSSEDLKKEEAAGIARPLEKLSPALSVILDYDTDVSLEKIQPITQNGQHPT
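Inducible HEK293 T-REx D1 cells, force-coupled to calcium signalling, were plated at 4000 cells/well with tetracycline and held overnight at 30 C. After no-wash calcium dye loading, compound-evoked calcium rise over 180 s flagged agonists.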
D1 antag – blocks dopamine activation of the human D1 receptor; P21728; hit rate 3.2% among 360,000; AID 504652; activity change, negative = inhibition, % at 10 µM; HEK293 TREx D1 cells, calcium flux, dopamine EC80; stronger effect = lower value; in the data active means activity change below about -30%
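Tetracycline-induced HEK293 Trex D1 cells, force-coupled to calcium, dye-loaded; compounds added and read 180 s, then EC80 dopamine added and calcium flux tracked kinetically another 180 s.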
D1 PAM – enhances dopamine response at the human D1 receptor | AID 504651 | potentiation, % at 10 µM | P21728 | hit rate 0.036% among 360,000 | HEK293 TREx D1 cells, calcium flux, dopamine EC20 potentiation; in the data active means potentiation above about 30%
TRHR agonist – agonists of human TRH receptor; AID 493084; hit rate 0.18% among 360,000; TRHR cells, calcium flux fluo-8, FDSS agonist mode; P34981; activation, % at 2 µM
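In this calcium-flux screen, cells bearing human TRHR are dye-loaded with fluo-8, baselined for 10 cycles, then exposed to library compounds; positive kinetic calcium responses during the agonist phase mark hits, with TRH as control.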
TRHR enhancer – allosterically enhances the human TRH receptor | enhancement, % at 2 µM | TRHR cells, fluo-8 calcium fluorescence, EC20 TRH enhancement | hit rate 0.66% among 360,000 | P34981; in the data active means enhancement above about 30%
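TRHR-expressing cells loaded with fluo-8 calcium dye were read kinetically (ex 480/em 530) during compound addition, then stimulated with an EC20 of TRH (10 nM final). Enhancement of the Gq-mediated intracellular calcium response was scored.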
A number is an active result; – = inactive; · = no result given. Only some compounds are listed: those with a hit (about 4.7% of all), similar ones and a draw of the others. Unless noted, no stated cut-off is given here; in the data, active means activation above about 30%; inactive means the rest.

SMILES | D1 agonist | D1 antag | D1 PAM | TRHR agonist | TRHR enhancer
COc1cccc(-n2nc(C(=O)O)c3ccccc3c2=O)c1 | – | – | – | – | –
CCc1nnc(NC(=O)CSc2nnc(CNc3cccc(C)c3)n2-c2ccccc2)s1 | – | -31 | – | – | –
Brc1ccccc1OCCCN1CCCC1 | – | -45 | – | – | –
CC1(c2ccc([N+](=O)[O-])cc2)NC(=O)N(CC(=O)c2ccc3c(c2)OCO3)C1=O (configuration not stated) | 34 | – | – | – | –
COc1ccc(N2CCN(C(=O)CNC(=O)c3ccco3)CC2)cc1 | – | -80 | – | – | –
CCOC(=O)c1c(C)n(-c2ccccc2)c2ccc(OC(=O)c3cc(OC)cc(OC)c3)cc12 | – | – | – | – | –
OC(CNCc1cccs1)c1ccccc1 (configuration not stated) | – | -41.2 | – | – | –
Cc1cc(-c2ccc(C)c(S(=O)(=O)Nc3cccc(CN4CCCC4)c3)c2)on1 | – | -60.7 | – | – | –
C=CCSC1=N/C(=C/c2ccsc2)C(=O)N1c1ccccc1 | – | -58 | – | – | –
COc1ccc(C(Nc2ccccn2)c2ccc3ccc(C)nc3c2O)cc1C (configuration not stated) | – | – | – | – | –
C#CCOCCOCCOCCNc1nc(N2CCN(C(=O)Cn3cc(CCCCN)nn3)CC2)nc(N2CCN(C(=O)Cn3cc(CC(C)O)nn3)CC2)n1 (configuration not stated) | – | -32 | – | – | –
CN(CC(=O)Nc1ccccc1Cl)C(=O)Cn1nnc(-c2ccc(F)cc2)n1 | – | -47.5 | – | – | –
COc1ccc(CNC(=O)CCc2c(C)c3cc4c(C)c(C)oc4cc3oc2=O)cc1 | – | -36 | – | – | –
Cc1onc(-c2ccccc2Cl)c1C(=O)NNC(=O)c1ccc(F)cc1 | – | – | – | – | –
CCOc1ccc(NC(=O)Cc2ccccc2)c([N+](=O)[O-])c1 | – | – | – | – | –
O=C(COc1ccccc1Cl)N(Cc1ccco1)Cc1ccco1 | – | – | – | – | –
Cc1ccc([N+](=O)[O-])cc1N/C=C1\CCCCC1=O | 36.9 | – | – | – | –
Cc1ccc(Cl)cc1N1CCN(C(=O)c2cc3c(=O)n(C)c4ccccc4c3s2)CC1 | – | – | – | – | –
Cc1ccc(S(=O)(=O)NCCc2ccncc2)cc1 | – | – | – | – | –
O=C(O)c1cccc2c3c([nH]c12)CCCC3 | – | -30 | – | – | –
O=C(COC(=O)CSc1ccc([N+](=O)[O-])cc1)NCCCc1ccccc1 | – | -32.7 | – | – | –
COc1ccccc1C(=O)n1nc(-c2ccco2)nc1SC | – | -34.4 | – | – | –
Cc1ccc2ncccc2c1NS(=O)(=O)c1ccccc1 | – | – | – | – | –
CC[n+]1ccc2cc(OC)c(OC)cc2c1Cc1ccc(OC)c(OC)c1 | – | -49 | – | – | –
Cc1nc(N2CCCC2)c2nnn(Cc3ccccc3Cl)c2n1 | – | – | – | – | –
SMILES | D1 agonist | D1 antag | D1 PAM | TRHR agonist | TRHR enhancer
Cc1ccc(NC(=O)CN(C)Cc2cccs2)cc1Cl | – | – | – | – | 33
COC(=O)c1ccc(/C=N/OCC(=O)NCc2ccc(F)cc2)cc1 | – | -51 | – | – | –
O=C(CSc1n[nH]c(-c2ccccc2Cl)n1)N1CCN(c2ccccc2)CC1 | – | – | – | – | –
CCC1CCC(N2CCN(c3ccc(F)cc3)CC2)CC1 (configuration not stated) | – | -46 | – | – | –
COc1ccc(NC(=O)c2ccc(CN3CCc4ccccc4C3)cc2)c(OC)c1 | – | -35 | – | – | –
Cc1ccnc(NC(c2ccccc2F)c2ccc3cccnc3c2O)c1 (configuration not stated) | – | – | – | – | –
Cc1ccccc1Cn1nc(C)c(NC(=O)c2cc3n(n2)C(C(F)F)CC(C(F)F)N3)c1C (configuration not stated) | – | -50.9 | – | – | –
Cc1nc2ccc([N+](=O)[O-])cc2c(=O)n1Cc1ccc(F)cc1 | – | -32.1 | – | – | –
COc1cc2c(cc1OC)C(COc1ccccc1OC)N(C(=O)CC(C)C)CC2 (configuration not stated) | – | – | – | – | –
COc1ccc(C(C)=O)cc1CSc1ccc(S(=O)(=O)N2CCCCC2)cn1 | – | -43.7 | – | – | –
CCc1ccccc1Nc1nn2c(=O)c3ccc(C(=O)NC4CCC(C)CC4)cc3nc2s1 (configuration not stated) | – | – | – | – | –
CCOc1ccc(-n2nc3cc(C)c(NC(=O)CC)cc3n2)cc1 | – | – | – | – | –
Cc1ccc(C(C)C)c(OCC(=O)NCC2(N(C)C)CCCCC2)c1 | – | – | – | – | –
CCCOc1ccc(OC(=O)c2ccc(Br)o2)cc1 | 94.2 | -42.6 | – | – | –
COCCNC(=O)CSc1ccccc1C(=O)NC1CCCc2ccccc21 (configuration not stated) | – | – | – | – | –
COc1ccc(-n2c(=O)c(NC(=O)c3ccccc3)c3n(c2=S)CCCCC3)cc1 | – | -31 | – | – | –
Cc1cc(C)c(C)c(OCCOCCNCc2ccccc2)c1 | 33 | – | – | – | –
CCOc1ccc(-n2c(SCC(=O)Nc3cc(C)ccc3C)nc3c([nH]c4ccccc43)c2=O)cc1 | – | – | – | – | –
Cc1ccc(CN2CCC(CO)(CC3CCCCO3)CC2)o1 (configuration not stated) | – | – | – | – | –
N#Cc1c(C(F)(F)F)cc(-c2ccc(Cl)c(Cl)c2)nc1SCCN1CCOCC1 | – | – | – | – | –
CCC(C)NC(=O)CSc1nc2cc3c(cc2c(=O)n1CCCC(=O)NCCc1ccc(OC)c(OC)c1)OCO3 (configuration not stated) | – | – | – | – | –
CN1/C(=C\C(=O)COC(=O)c2ccc(O)c(O)c2)C(C)(C)c2ccccc21 | – | – | – | – | –
O=C(Nc1ccc(Br)cc1)c1ccc(Cl)c(S(=O)(=O)N2CCCCCC2)c1 | – | – | – | – | –
CC(OC(=O)C1CCN(c2ccc(C(F)(F)F)cn2)CC1)C(=O)c1ccccc1 (configuration not stated) | – | -31.9 | – | – | –
CSc1ccc(CNC(=O)c2cc3c(=O)n(Cc4ccco4)ccc3nc2C)cc1 | – | – | – | – | –
SMILES | D1 agonist | D1 antag | D1 PAM | TRHR agonist | TRHR enhancer
CCc1ccc(NC(=O)CN2C(=O)CC(C)S(=O)(=O)c3ccccc32)cc1 (configuration not stated) | – | -32.1 | – | – | –
Cc1cccc(N(C(=O)c2csnn2)C(C(=O)NC2CCCCC2)c2ccccn2)c1C (configuration not stated) | – | – | – | – | 38
COc1cc(-c2ccno2)ccc1S(=O)(=O)N1CCN(c2ccc(F)cc2)CC1 | – | – | – | – | –
CCCN1CNC(=S)N(Cc2ccccc2)C1 | – | – | – | – | –
Cc1ccc(CNC(=O)CCC(=O)N2CC3CCCN3c3ccccc32)cc1 (configuration not stated) | – | – | – | – | –
FC(F)(F)c1cccc(NC(=S)NCC2COc3ccccc3O2)c1 (configuration not stated) | – | -35.1 | – | – | –
COc1ccc(Cn2ccc3nc(C)c(C(=O)N4CCN(c5ccccc5OC)CC4)cc3c2=O)cc1 | – | -33 | – | – | –
CCc1ccc(-c2cc(C)no2)cc1S(=O)(=O)NCCc1ccc(OC)c(OC)c1 | – | -35.6 | – | – | –
